Source: PubChem
TEAD-YAP block: TEAD-YAP interaction inhibition, primary screen, TEAD-YAP interaction inhibitor project, luminescence, HEK-TIYL cells; TEAD-Gal4/YAP UAS-luciferase luminescence; inhibition, % at 9.12 µM; 640,000 compounds, 1.4% hits; AID 1259422, 2018; in the data active means inhibition above about 32%
MITF primary: MITF inhibitors, primary screen, biochemical, AlphaScreen, human; Microphthalmia-associated transcription factor (Homo sapiens), O75030; 650,000 compounds, 0.91% hits; AlphaScreen MITF homodimerization, bead proximity signal; inhibition, % at 2.6 µM; AID 1259374, 2018; in the data active means inhibition above about 50%
Target sequence (O75030 whole entry, looked up): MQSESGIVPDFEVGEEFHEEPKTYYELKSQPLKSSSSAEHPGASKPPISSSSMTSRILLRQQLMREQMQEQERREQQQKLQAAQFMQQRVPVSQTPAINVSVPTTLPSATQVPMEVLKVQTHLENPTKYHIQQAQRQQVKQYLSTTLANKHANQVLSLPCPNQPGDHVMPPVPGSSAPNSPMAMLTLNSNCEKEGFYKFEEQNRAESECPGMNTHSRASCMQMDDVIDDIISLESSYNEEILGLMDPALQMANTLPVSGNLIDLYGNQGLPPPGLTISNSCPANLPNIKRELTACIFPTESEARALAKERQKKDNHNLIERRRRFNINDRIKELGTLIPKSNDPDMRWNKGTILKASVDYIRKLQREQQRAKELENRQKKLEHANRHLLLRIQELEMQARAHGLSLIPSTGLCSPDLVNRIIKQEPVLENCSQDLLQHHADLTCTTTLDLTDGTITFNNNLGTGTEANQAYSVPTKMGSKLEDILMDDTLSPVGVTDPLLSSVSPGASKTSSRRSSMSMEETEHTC
FBW7 activator: FBW7 E3 ligase activators, primary screen, biochemical, AlphaScreen, human; F-box/WD repeat-containing protein 7 (Homo sapiens), Q969H0; AlphaScreen FBW7–phospho-cyclin E peptide binding, activator screen; normalized activity (activation), % at 26.1 µM; 650,000 compounds, 0.13% hits; AID 1259310, 2017; in the data active means normalized activity above about 1.9%;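 further: purified mutant Fbw7 with reduced substrate affinity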
GPR151 ag: activators of human GPR151, primary screen, cell-based, PathHunter beta-arrestin, luminescence; 650,000 compounds, 1% hits; G-protein coupled receptor 151 (Homo sapiens), Q8TDV0; activation, % at 11.2 µM; PathHunter beta-arrestin GPR151 cells; in the data active means activation above about 4.9%
Hits are given with their value; 0 = inactive; - = no result given. This is a sample that favours compounds with a hit; in the whole collection about 3.5% have one here.

SMILES	TEAD-YAP block	MITF primary	FBW7 activator	GPR151 ag
Cc1cc(NC(=O)c2ccccc2Cl)ccc1O	83	0	0	0
Cc1nc2cc(N3CCN(C)CC3)c(NC(=O)C3CC3)cc2c(=O)n1Cc1ccccc1	34	0	0	0
c1ccc(N2CCN(c3nc(Nc4ccc(N5CCOCC5)cc4)c4ncn(C5CCCCC5)c4n3)CC2)nc1	0	52	0	0
Clc1cccc(/C=N/Nc2ncnc3nc[nH]c23)c1	58	0	0	0
O=C(Cc1ccc2c(c1)OCO2)Nc1cc(Nc2ccccc2-c2ncn[nH]2)c(Cl)cn1	63.7	0	0	0
CCOC(=O)C(C)OC(=O)c1ccc(C)c(C)c1 (stereo unspecified)	0	0	0	0
O=C(Nc1ccc2[nH]ncc2c1)c1ccc(OC2CCN(Cc3ccccc3)CC2)nc1	43.9	0	0	0
Oc1c(C(Nc2nccs2)c2ccccc2)ccc2cccnc12 (stereo unspecified)	70	0	0	0
O=S(=O)(NCc1cn2ccsc2n1)c1ccc(Oc2ccccc2)cc1	35	0	0	0
COc1ccc(SCC(=O)Nc2c3c(nn2C)CCC3)cc1	38	0	0	0
CCCCCCSc1nc(C)cc(COC)c1C#N	0	0	0	0
CC1(Cc2ccc(F)cc2)C(=O)Nc2ccc(-c3cccnc3)cc21 (stereo unspecified)	38	0	0	0
O=C(Cn1ccc2ccccc21)NCCCOc1cccc2cccnc12	0	0	0	0
COc1ccccc1CNC(=O)CN1C(=O)CCSc2ccccc21	0	0	0	0
CCOC(=O)N1CCN(C(=O)Cn2ncn3c(cc4sc(CC)cc43)c2=O)CC1	0	0	0	0
O=c1cc2oc3cc(O)c(O)cc3c(-c3cccc(Cl)c3Cl)c-2cc1O	0	102	0	0
Cc1cnc(Nc2ccncn2)nc1NCCc1ccc(O)cc1	0	0	0	0
O=C(NCc1ccccc1)C1CC(O)CN1C(=O)Nc1ccccc1 (stereo unspecified)	0	0	0	0
CCC(CC)C(=O)N1CCCC(c2nc(-c3cccc(OC)c3)no2)C1 (stereo unspecified)	42	0	0	0
CCCCS(=O)c1nc(-c2ccc(C)cc2)cc(-c2ccccc2)c1C#N (stereo unspecified)	0	0	0	0
COc1ccc(C(=O)n2nc(N)c3cc4cc(OC)ccc4nc32)cc1	44	0	0	0
Cc1ccc(CN(C)C(=O)CCc2nnc(Cc3c[nH]c4ccccc34)o2)o1	0	0	0	0
COc1ccc(CN2CCCC(C(=O)N3CCCC3)C2)cc1 (stereo unspecified)	0	0	0	0
COc1ccc(Oc2ccc(N3C(=O)c4cccc([N+](=O)[O-])c4C3=O)cc2)cc1	0	0	0	0
O=C(Nc1ccc(Nc2cc(-n3ccnc3)ncn2)cc1)c1cccc2ccccc12	34	0	0	0
SMILES	TEAD-YAP block	MITF primary	FBW7 activator	GPR151 ag
Cc1ccc(NC(=O)Cn2c(-n3nc(C)cc3C)nc(C)cc2=O)cc1	42.6	0	0	0
COc1ccc(C(=O)Nc2ccc(-c3nc4ccccc4[nH]3)cc2)cc1OC	0	0	0	0
OCCN1CCN(c2nccn3c(-c4ccccc4)cnc23)CC1	0	0	0	0
CC(=O)Nc1cccc(-c2cnc(N3CCN(C(=O)c4ccco4)CC3)c3nccn23)c1	92	0	3.2	0
O=C(NCCN1CCNCC1)c1cc(C2COc3ccccc3O2)nc2ccc(-c3cn[nH]c3)cc12 (stereo unspecified)	0	0	0	0
CCOC(=O)c1c(NC(=O)NNC(=O)c2cc3sccc3[nH]2)sc2c1CCCC2	0	0	0	0
Oc1c(/C=N/n2cnnc2)sc2ccccc12	72	0	0	0
Cc1ccc(CN2CCN3C(=O)[C@H](CC(C)C)NC(=O)[C@H]3C2)cc1F	0	0	0	0
CC(=O)c1ccc(NC(=O)c2ccccn2)cc1	86.9	0	0	0
CCSc1nc(C)c(C(=O)Nc2ccccc2C)c(-c2ccc(OC)c(OC)c2)c1C#N	0	0	0	0
O=S(=O)(c1cccc(Cl)c1)N1CCC(c2nc3ccccc3[nH]2)CC1	0	0	0	0
Cc1nc(-n2cccc2)sc1C(=O)N1CCN(Cc2csc(-c3ccccc3)n2)CC1	0	0	0	0
COc1ccc(C(=O)NCCOc2cc(C)cc(C)c2)cc1OC	0	0	0	0
COC(=O)c1cc(NC(C)=O)c(Cl)c(NC(C)=O)c1	0	0	0	0
COc1ccc(/C=N/NC(=O)c2cc(-c3ccc(F)cc3)n[nH]2)cc1	0	0	0	0
O=c1[nH]c2n[nH]c(=S)n2c2ccccc12	0	0	0	0
CCOC(=O)c1cnc(SCc2cccc(F)c2)nc1N	0	0	0	0
C/C(=N/NC(=O)c1ccc([N+](=O)[O-])cc1)c1ccc(Cl)cc1Cl	0	0	0	0
CCc1ccc(NC(=S)N(Cc2ccccc2)Cc2cccs2)cc1	54	0	0	0
O=C(O)c1ccc(N2N=C(c3ccccc3)/C(=C/c3ccco3)C2=O)cc1	0	70	0	0
CC(=O)N1CCc2c(sc(NC(=O)c3ccc(Br)cc3)c2C#N)C1	41.3	0	0	0
CCN(CC)c1nc(Nc2ccc(-n3ccnc3)cc2)nc(Nc2cc(OC)c(OC)c(OC)c2)n1	75	0	0	0
COc1ccc(C2Oc3c(OC)cccc3C3CC(c4cccc(OC)c4)=NN32)cc1 (stereo unspecified)	43.8	0	0	0
CCN1C(=O)CC(C(=O)Nc2ccc(Br)cc2)SC1=Nc1ccc(OC)cc1 (stereo unspecified)	34	0	0	0
Cc1ccc2c(c1)CN(Cc1c(C)nc3sccn13)CC(C)O2 (stereo unspecified)	0	0	0	0
SMILES	TEAD-YAP block	MITF primary	FBW7 activator	GPR151 ag
COCC(=O)N1CCN(Cc2csc(-c3ccccc3)n2)CC1	0	0	0	0
CCCSc1nnc2c(n1)OC(c1c(C)[nH]n(-c3ccccc3)c1=O)Nc1ccccc1-2 (stereo unspecified)	0	61.5	0	0
CN(c1ccc(O)cc1)S(=O)(=O)c1ccccc1F	0	0	0	0
Cc1ccc(NC(=S)c2ccccn2)cc1	50.7	0	0	0
O=C(N/N=C/c1ccc(O)cc1O)c1cccs1	0	82.5	0	0
CC(C)(Oc1ccc(Cl)cc1)C(=O)Nc1ccc(S(=O)(=O)N2CCOCC2)cc1	0	0	0	0
COc1cc(C(=O)Nc2nc(-c3ccccn3)cs2)cc(OC)c1OC	73	0	0	0
Cc1nc2ccc(NS(=O)(=O)c3ccc(O)c(C(=O)O)c3)cc2s1	0	0	0	0
